Assay results published in PubChem BioAssay (NCI).
About 83,000 compounds went through this panel and 20% of them were active in at least one assay; those are over-represented in the sample as a whole.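 Assay: single dose, 48 h. Readout: percent growth (0 = no net growth; negative = cell death). Active: <10.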 A number with no mark means an inactive call. Active and inactive are the calls of the source.

Tested on: KM12 colon
Test: NCI-60 one-dose screen, 48 h (100 = growth as untreated, 0 = no growth, -100 = all killed)
Conditions: 10 µM unless noted

SMILES	growth
Clc1cccc(CNc2c3ccccc3nc3ccccc23)c1	40.8%
CC(C)(C)c1ccc(OC(=O)Nc2ccccc2)cc1	104%
O=C(/C=C/c1ccco1)c1ccccc1O	99.8%
CC(C)CC(=O)C(CCc1ccccn1)C(C)C (stereo unspecified)	113%
Cc1nn(-c2ccccc2)c2nc3c(nc12)C1=NCCN1C(c1ccc(Cl)cc1)N3 (stereo unspecified)	66%
Cc1cc([N+](=O)[O-])c(C)cc1N	107%
O=C1/C(=C/c2cc(F)cc(F)c2)Cc2cc(F)cc(F)c21	92.6%
N/C(=N\OC(=O)c1ccccc1)C(C(=O)NOC(=O)c1ccccc1)C1CCCCC1 (stereo unspecified)	19.9%
CCN(CC)CCNC(=O)C(F)(F)C(F)(F)C(F)(F)F	101%
O=C(Nc1ccncc1)C(=O)c1cn(S(=O)(=O)c2cccc(Cl)c2F)c2ccccc12	63.1%
CC(=O)Oc1c(Cl)c(Cl)c(Cl)c(Cl)c1Cl	103%
COc1cnc2c(c1)C(=O)c1c-2n(CCCN2CCNCC2)c(=O)c2cc(Cl)ccc12	11.8%
Cc1cc(C#Cc2ccc(C(C)(C)C)cc2)ccc1-n1c(/C=C/c2c(Cl)cccc2Cl)nc2ccccc2c1=O	98.6%
CS(=O)(=O)c1ccc(C(=O)N/N=C/c2ccccc2Cl)cc1	100%
O=C(/C=C/c1ccccc1)c1c[nH]c2ccccc2c1=O	1.5% (active)
COC(=O)[C@H](Cc1cn(C)cn1)NC(=O)[C@H](CC(C)C)NC(=O)Nc1cc(C(F)(F)F)cc(C(F)(F)F)c1	-95.4% [100 µM] (active)
